Shown is part of a subset that was picked to be rich in hits.
Dicer inh: blocks human Dicer maturation of pre-miR-21; Q9UPY3; cat-ELCCA pre-miR-21 Dicer processing, chemiluminescence; active compounds read high; z-score at 25 µM; 6% of 47,000 active; AID 1347074; in the data active = z-score above about 3, passing the limit was not always enough;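 note: higher signal means more uncleaved substrate so more Dicer inhibition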
Target sequence (Q9UPY3 whole entry, looked up): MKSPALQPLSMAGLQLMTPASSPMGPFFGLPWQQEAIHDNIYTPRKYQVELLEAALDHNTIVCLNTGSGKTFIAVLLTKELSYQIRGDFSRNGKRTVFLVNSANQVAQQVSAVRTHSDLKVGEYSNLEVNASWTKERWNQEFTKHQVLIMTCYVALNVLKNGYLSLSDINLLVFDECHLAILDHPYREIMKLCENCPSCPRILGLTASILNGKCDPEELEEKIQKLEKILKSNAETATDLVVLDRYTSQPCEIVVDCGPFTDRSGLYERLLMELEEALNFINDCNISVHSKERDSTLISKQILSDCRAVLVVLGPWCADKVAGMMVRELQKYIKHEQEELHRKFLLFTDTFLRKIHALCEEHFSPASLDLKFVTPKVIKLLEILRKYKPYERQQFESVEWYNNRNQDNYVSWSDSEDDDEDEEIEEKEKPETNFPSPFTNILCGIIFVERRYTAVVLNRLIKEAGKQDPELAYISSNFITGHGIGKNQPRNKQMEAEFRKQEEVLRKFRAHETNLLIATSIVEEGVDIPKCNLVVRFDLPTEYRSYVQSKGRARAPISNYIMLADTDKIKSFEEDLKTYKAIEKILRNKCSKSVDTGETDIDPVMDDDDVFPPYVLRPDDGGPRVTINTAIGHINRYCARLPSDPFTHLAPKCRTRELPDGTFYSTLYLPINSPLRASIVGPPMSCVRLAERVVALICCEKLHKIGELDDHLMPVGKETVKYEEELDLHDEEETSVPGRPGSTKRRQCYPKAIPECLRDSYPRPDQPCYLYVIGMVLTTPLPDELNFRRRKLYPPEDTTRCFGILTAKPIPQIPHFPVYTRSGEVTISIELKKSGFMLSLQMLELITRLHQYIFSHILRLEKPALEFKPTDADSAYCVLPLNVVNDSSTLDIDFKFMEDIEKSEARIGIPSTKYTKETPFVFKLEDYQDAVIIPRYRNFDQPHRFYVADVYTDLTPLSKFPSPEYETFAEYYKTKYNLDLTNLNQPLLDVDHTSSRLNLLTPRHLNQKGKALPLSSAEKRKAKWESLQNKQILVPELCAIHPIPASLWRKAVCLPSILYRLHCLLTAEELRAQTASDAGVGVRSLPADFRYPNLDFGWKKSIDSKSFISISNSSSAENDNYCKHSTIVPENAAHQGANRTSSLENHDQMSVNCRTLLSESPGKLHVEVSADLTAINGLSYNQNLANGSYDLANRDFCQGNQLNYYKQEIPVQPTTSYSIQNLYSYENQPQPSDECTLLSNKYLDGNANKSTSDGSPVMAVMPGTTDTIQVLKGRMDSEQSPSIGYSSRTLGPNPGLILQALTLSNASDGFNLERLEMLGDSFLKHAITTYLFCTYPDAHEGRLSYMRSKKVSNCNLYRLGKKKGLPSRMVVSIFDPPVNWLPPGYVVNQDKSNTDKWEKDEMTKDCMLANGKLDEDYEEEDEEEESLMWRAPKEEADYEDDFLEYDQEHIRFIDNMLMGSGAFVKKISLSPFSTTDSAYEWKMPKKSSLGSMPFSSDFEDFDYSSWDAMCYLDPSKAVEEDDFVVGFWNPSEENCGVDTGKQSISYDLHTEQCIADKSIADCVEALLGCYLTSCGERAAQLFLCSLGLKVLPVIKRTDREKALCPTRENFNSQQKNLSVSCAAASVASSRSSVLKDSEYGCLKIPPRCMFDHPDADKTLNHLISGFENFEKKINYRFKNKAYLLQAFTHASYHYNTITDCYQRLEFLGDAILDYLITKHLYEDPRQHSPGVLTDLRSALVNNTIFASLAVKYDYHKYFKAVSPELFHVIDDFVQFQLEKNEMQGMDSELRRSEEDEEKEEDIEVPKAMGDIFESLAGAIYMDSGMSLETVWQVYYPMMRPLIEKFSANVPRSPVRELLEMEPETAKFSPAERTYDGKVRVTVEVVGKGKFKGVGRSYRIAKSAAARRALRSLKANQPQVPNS
Hits are given with their value.

`O=C(CC1(O)C(=O)N(Cc2ccccc2)c2ccc(Br)cc21)c1ccc2c(c1)OCO2` (stereo not given) gave Dicer inh inactive.
`COc1ccc(COC(=O)C2=C(C)NC3=C(C(=O)CC(C)(C)C3)C2c2cccs2)cc1` (stereo not given) gave Dicer inh inactive.
CC(C)(C)c1cc(C(N)=O)n(Cc2ccccc2)n1 was read as Dicer inh inactive.
Screening COC(=O)C1=C(Nc2ccccc2NS(=O)(=O)c2ccc(C(F)(F)F)cc2Cl)CSC1 returned Dicer inh inactive.
COc1cccc(C(c2c[nH]c3ccccc23)c2c[nH]c3ccccc23)c1 was read as Dicer inh inactive.
Screening COc1ccc(-c2cn3ccccc3n2)cc1 returned Dicer inh 5.8.
Screening O=C1CCC(c2ccccc2)=NN1c1ccc([N+](=O)[O-])cc1 returned Dicer inh inactive.
Screening Fc1ccc(N2CCN(Cc3cn[nH]c3-c3ccccc3)CC2)cc1 returned Dicer inh 3.5.
Screening CC(=O)NC(Nc1ccc(F)c(Cl)c1)(C(F)(F)F)C(F)(F)F returned Dicer inh inactive.
Nc1ccc(CCc2nc3cc(N)ccc3o2)cc1 was read as Dicer inh 3.87.
COC(=O)c1cc(=O)c2cc(C(F)(F)F)ccc2[nH]1 was read as Dicer inh inactive.
Screening O=c1[nH]n(-c2ncnc3sc4c(c23)CCCC4)c(=O)c2ccccc12 returned Dicer inh inactive.
For CCOC(=O)Cc1csc2nc(=O)c3c(C)c(C)sc3n12 the results were Dicer inh inactive.
Screening COc1ccccc1C(=O)CC1(O)C(=O)N(CCc2ccccc2)c2ccc(Br)cc21 (stereo not given) returned Dicer inh 4.3.
For COC(OC)(C(C#N)c1ccccc1)C(F)(F)F (stereo not given) the results were Dicer inh inactive.
COc1ccc(C2C3C(=O)NC(=O)C3ON2c2ccccc2)cc1 (stereo not given) was read as Dicer inh inactive.
CC1(C)CC(=O)c2cnc(NC(=O)CSc3nc4ccccc4s3)nc2C1 was read as Dicer inh inactive.
CSc1scc2c1/C(=N/OC(=O)c1cccc(C(F)(F)F)c1)CC(C)(C)C2 was read as Dicer inh inactive.
For COc1ccc(C(=O)CSc2nc(O)cc(=O)[nH]2)cc1 the results were Dicer inh inactive.
O=C(O)c1cc2c(ccc3ccccc32)o1 was read as Dicer inh inactive.
Screening Cc1cc(NS(=O)(=O)c2ccc(Nc3nc(-c4ccc(Cl)cc4)cs3)cc2)no1 returned Dicer inh inactive.
`COc1ccc(N2C(=O)CC(Sc3nc(CC(C)C)ccc3C#N)C2=O)cc1` (stereo not given) gave Dicer inh inactive.
Screening CCc1n(CC(O)COc2c(C)cccc2C)c2ccccc2[n+]1C (stereo not given) returned Dicer inh inactive.
Cc1ccc(S(=O)(=O)N2CCCOC2)cc1 was read as Dicer inh 3.82.
For Cc1cc(C)nc(Nc2nc(-c3ccc(O)c(O)c3)cs2)n1 the results were Dicer inh 8.6.
For Nc1nc2c(-c3ccc([N+](=O)[O-])cc3)nnn2c2ccccc12 the results were Dicer inh 3.9.
Cc1nnc2n1N=C(c1ccc(CC(C)C)cc1)C(C)S2 (stereo not given) was read as Dicer inh inactive.
For Cc1cccc(Cl)c1NC(=S)Nc1c(C)cccc1Cl the results were Dicer inh inactive.
For CCCCOC(=O)C1=C(C)NC2=C(C(=O)CCC2)C1c1cc(Br)c(O)c(OC)c1 (stereo not given) the results were Dicer inh inactive.
`O=C(NCc1ccco1)C1CCCN1S(=O)(=O)c1ccc2ccccc2c1` (stereo not given) gave Dicer inh inactive.
`COC(=O)Nc1cc(C)n(-c2ccccc2)n1` gave Dicer inh inactive.
For CC(C)COC(=O)Cn1nnc2sc3c(c2c1=O)CCC(C)C3 (stereo not given) the results were Dicer inh inactive.
Screening CC(C)c1ccc(Nc2cc(=O)[nH]n2C)cc1 returned Dicer inh inactive.
Cc1cc(C(=O)Nc2ccccc2)c(C)n1Cc1cccs1 was read as Dicer inh inactive.
`Cc1cc(-c2nnc(SCC(=O)c3ccc4c(c3)OCCO4)o2)no1` gave Dicer inh inactive.
COC(=O)CSC(=O)NC(=O)c1ccccc1Oc1ccc(Cl)cc1Cl was read as Dicer inh inactive.
Screening O=C(Oc1ccc(-c2cnc3ccccc3n2)cc1)c1ccc(F)cc1 returned Dicer inh inactive.
Screening COc1ccc(NC(=O)Nc2c(SC)nsc2SC)cc1 returned Dicer inh 4.
For CCOC(=O)c1s/c(=N/N=C(C)C)n(C)c1C the results were Dicer inh inactive.
For COc1ccc(-c2cnc(NCc3ccc(SC)cc3)n2C)cc1 the results were Dicer inh inactive.
O=C(Oc1ccccc1)OC1CCS(=O)(=O)C1 (stereo not given) was read as Dicer inh 4.
For CCOc1cc(S(=O)(=O)n2cnc(C)c2)ccc1F the results were Dicer inh inactive.
For N#Cc1ccc(OS(=O)(=O)c2cc(Cl)c(Cl)cc2Cl)cc1 the results were Dicer inh inactive.
For COc1ccc(C2CC(=O)C3=C(C2)Nc2ccccc2NC3c2ccccc2OC(C)C)cc1OC (stereo not given) the results were Dicer inh inactive.
For CCOc1ccc(CN2CCN(Cc3cc(Br)ccc3O)CC2)cc1 the results were Dicer inh inactive.
COc1ccc(Cc2nn3c(Cc4ccccc4)nnc3s2)cc1 was read as Dicer inh inactive.
COc1ccc(CCNC(=S)Nc2ccc(S(=O)(=O)N3CCCCC3)cc2)cc1OC was read as Dicer inh inactive.
Screening COc1ccc(-c2nnc(SCCC(=O)O)n2C)cc1 returned Dicer inh inactive.
Screening CC1c2snnc2-c2cc(Cl)ccc2S1(=O)=O (stereo not given) returned Dicer inh inactive.
For COc1ccc(/C=N\NS(=O)(=O)c2ccc(-c3nc(C)oc3-c3ccc([N+](=O)[O-])cc3)cc2)cc1OC the results were Dicer inh inactive.
Cc1cc2nc3n(c2cc1C)C(O)C=C(C(C)(C)C)S3 (stereo not given) was read as Dicer inh inactive.
`CC1(C)CC(=O)c2cnn(-c3nc4ccccc4[nH]3)c2C1` gave Dicer inh inactive.
For COc1ccc(C(=O)/C=C/Sc2ncc(C(F)(F)F)cc2Cl)cc1 the results were Dicer inh inactive.
For O=C1C2=C(c3ccccc3)c3cc(Cl)ccc3C2Sc2ccccc21 (stereo not given) the results were Dicer inh inactive.
CCCOC(=O)C1=C(C)NC2=C(C(=O)CC(C)(C)C2)C1c1ccc(O)cc1 (stereo not given) was read as Dicer inh 3.81.
`COCCCN1C(=O)C(=O)/C(=C(\O)c2ccc3c(c2)CC(C)O3)C12C(=O)N(C)c1ccccc12` (stereo not given) gave Dicer inh inactive.
Screening CCc1ccc(S(=O)(=O)N(C(=O)c2cccnc2)c2ccc3oc(=O)sc3c2)cc1 returned Dicer inh 6.22.
For CCCc1cnc(N2CCN(S(=O)(=O)c3ccc(CNC(=O)c4ccccc4)s3)CC2)nc1 the results were Dicer inh inactive.
For Clc1ccc(C2=NN3C(C2)c2ccccc2OC3c2cccnc2)cc1 (stereo not given) the results were Dicer inh 6.05.
For CCOC(=O)/C(C#N)=C/c1ccc([N+](=O)[O-])s1 the results were Dicer inh inactive.
CC(=O)Oc1ccc2oc(C)c(C(=O)O)c2c1 was read as Dicer inh inactive.
